Screening data deposited in PubChem BioAssay by National Center for Advancing Translational Sciences (NCATS).
Only some compounds are listed: those with a hit (about 17% of all), similar ones and a draw of the others.
DT40 TDP1 no CPT: qHTS for Inhibitors of human tyrosyl-DNA phosphodiesterase 1 (TDP1): qHTS in cells in absence of CPT; DT40 Tdp1-/- hTDP1 cells, no CPT, ATP luminescence, 48 h; Potency, µM (highest dose often 46.2 µM), for inactives: at the highest dose activity change, negative = growth inhibition, actives largely listed as inhibitors; 420,000 tested, 15% active; AID 686978, 2013; further: on the % scale 0 is the no-effect control and ±100 the full control effect; nearly all actives have a fitted effect of over 55% in size
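Camptothecin absent (DMSO only). Human TDP1-complemented DT40 knockout cells, 400 cells/well, 37 °C for minimum 48 hr; ATP measured via CellTiter-Glo, 30 min dark incubation, luminescence.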
DT40 TDP1 CPT: qHTS for Inhibitors of human tyrosyl-DNA phosphodiesterase 1 (TDP1): qHTS in cells in presence of CPT | chicken DT40 Tdp1-/-;hTDP1 cells + 20 nM CPT, ATP luminescence, 48 h | Potency, µM (doses to about 46.2 µM), for the others: at the top dose activity change, negative = growth inhibition, usual class: inhibitors | 420,000 tested, 12% active | AID 686979, 2013; further: on the % scale 0 is the no-effect control and ±100 the full control effect; nearly all actives have a fitted effect of over 55% in size
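Chicken DT40 Tdp1-/- cells complemented with human TDP1, 400 cells/well, exposed to compounds plus 20 nM camptothecin for at least 48 h at 37 C; viability read as ATP content by CellTiter-Glo luminescence.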
TDP1 block: qHTS Assay for Inhibitors of Tyrosyl-DNA Phosphodiesterase (TDP1) | Tyrosyl-DNA phosphodiesterase 1 (Homo sapiens), Q9NUW8 | recombinant TDP1, AlphaScreen DNA substrate cleavage | Potency, µM (titrated, usually from 130 µM), without a hit: at the top dose activity change, negative = inhibition, hits mostly inhibitors | 350,000 tested, 0.28% active; further: on the % scale 0 is the no-effect control and ±100 the full control effect; nearly all actives have a fitted effect of over 40% in size
Target sequence (Q9NUW8 whole entry, looked up): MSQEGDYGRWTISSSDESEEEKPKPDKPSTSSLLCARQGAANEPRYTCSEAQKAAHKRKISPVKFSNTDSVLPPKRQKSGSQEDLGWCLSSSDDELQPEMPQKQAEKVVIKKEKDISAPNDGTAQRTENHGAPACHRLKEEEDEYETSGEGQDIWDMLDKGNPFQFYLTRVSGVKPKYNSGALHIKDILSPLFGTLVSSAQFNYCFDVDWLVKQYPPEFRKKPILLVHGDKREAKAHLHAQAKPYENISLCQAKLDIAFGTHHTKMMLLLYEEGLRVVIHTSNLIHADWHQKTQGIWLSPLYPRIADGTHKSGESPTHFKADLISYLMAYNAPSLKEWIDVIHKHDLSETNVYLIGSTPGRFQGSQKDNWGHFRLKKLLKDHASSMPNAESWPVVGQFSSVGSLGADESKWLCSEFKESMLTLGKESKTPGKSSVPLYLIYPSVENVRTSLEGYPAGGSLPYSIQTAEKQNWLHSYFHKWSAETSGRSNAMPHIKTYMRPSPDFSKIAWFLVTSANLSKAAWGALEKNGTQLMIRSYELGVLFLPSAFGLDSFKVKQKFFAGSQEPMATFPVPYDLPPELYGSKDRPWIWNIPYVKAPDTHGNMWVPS
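Enzyme-compound mixtures sat 15 min at room temperature, followed by a 5 min reaction with 15 nM final substrate and 10 min with AlphaScreen beads. Recombinant human Tdp1 was used at 1 nM final.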
ClpP mod: qHTS Assay for Activators of ClpP. ATP-dependent Clp protease proteolytic subunit (Bacillus subtilis (strain 168)), P80244. purified B. subtilis ClpP, FRET peptide cleavage, 20 min. Potency, µM (series often up to 57.5 µM), for the others: at the top dose activity change, negative = active. 340,000 tested, 1.9% active; active means well fitted falling curve with a large enough effect; inconclusive means small, poorly fitted or top-dose-only effect; inactive means no such curve, though single readings can be large or run the other way; further: the source files actives as falling curves though it sought activators and does not explain the sign; nearly all actives have a fitted effect of over 65% in size
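FRET quenching reversal measured ClpP activation: 10 microg/mL B. subtilis ClpP at pH 8 with the FRET-FV decapeptide, read at 430 nm after 320 nm excitation. The 20-min minus 0-min signal was scaled between DMSO/no-enzyme wells and ADEP (5.8 microM final).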
* hit, by the source's call; ? = inconclusive; nt = not tested or not shown; [ ] = remark or other dose. Unless noted, the call rests on the fitted dose curve; in most records, active means well fitted curve in the direction sought with a large enough effect; inconclusive means small, poorly fitted or top-dose-only effect, or another doubt; inactive means no such curve, though single readings can be large; an effect the other way counts as inactive or inconclusive. Potency means the concentration at half of the fitted maximal effect.

SMILES | DT40 TDP1 no CPT | DT40 TDP1 CPT | TDP1 block | ClpP mod
COc1ccc(CN2CC[C@H]3C=CC[C@@H](C(=O)Nc4nccs4)[C@H]3C2=O)cc1OC | -6% | -19% | nt | 1%
O=C1c2ccccc2CN1Cc1ccccc1 | -7% | -2% | nt | nt
Cc1ccc([N+](=O)[O-])cc1NC(=O)c1ccc2c(c1)OCO2 | 3% | 11% | 1% | nt
CC(C)CN(CC(C)C)CC(O)COc1ccc([N+](=O)[O-])cc1 (centres undefined) | 18µM* | ? | 3% | 2%
O=C(COCc1cc(-c2ccco2)on1)Nc1cccc(O)c1 | -21% | -25% | 6% | 0%
CCn1c(C)nc2cc(S(=O)(=O)C(F)F)ccc21 | -1% | -9% | 0% | -2%
CCC(=O)Nc1ccc2nc(C3CC3)n(Cc3ccc(C(C)(C)C)cc3)c(=O)c2c1 | 15µM* | 18µM* | nt | 12%
CC(C)c1cccc(C(C)C)c1NC(=O)CNCC(O)c1ccccc1 (centres undefined) | -3% | -6% | nt | 0%
CC[C@]12c3[nH]c4ccc(OC)cc4c3CCN1C(=O)C(CC(=O)NCc1ccc(OC)c(OC)c1)C[C@@H]2C(=O)N1CCN(C(=O)C2CC2)CC1 (some centres undefined) | -15% | -22% | 0%[56.1 µM] | 1%
O=C(Nc1ccc(Cl)cn1)c1ccc(COc2ccccc2Br)o1 | ? | ? | 2% | nt
CCCCOc1ccc(C2C(=O)N(C3CCCCC3)CC(=O)N2C2CCCCC2)cc1 (centres undefined) | -15% | -8% | 5% | 0%
CCCOc1ccc(CCC(=O)N/N=C/c2ccc([N+](=O)[O-])o2)cc1 | -98% | 16µM* | 5% | 3%
O=C(/C=C/c1ccccc1[N+](=O)[O-])c1ccccc1Br | 8.2µM* | 21µM* | 3% | nt
COc1ccc(N2CCN(C(CNC(=O)C(=O)NCCc3ccccc3)c3cccnc3)CC2)cc1 (centres undefined) | 16µM* | 15µM* | -3% | -3%
CN(C)c1ccc(CC(=O)N2CCCCC2c2cc(C(=O)Nc3cccc(C#N)c3)no2)cc1 (centres undefined) | 23µM* | ? | nt | -2%
CC(=O)c1ccccc1OCCn1nc(C(=O)O)c2ccccc2c1=O | 16µM* | -3% | 9% | nt
COC(c1ccccc1)C(C)C(OC)C(C)C(OC)C(C)C(C)=O (centres undefined) | nt | nt | 5%[21 µM] | nt
COC(=O)c1ccc(-c2nc(CN3CCC(C(=O)N4CCOCC4)CC3)c(C)o2)cc1 | 3% | 8% | 3% | 7.9µM*
CCNC(=O)NC(=O)COC(=O)c1ccccc1SCC(=O)NC(=O)NCC | 15µM* | 21µM* | 1% | 403%
Cc1cccc(C(=O)NC2(C(F)(F)F)N=C(c3ccccc3)N(Cc3ccccc3)C2=O)c1 (centres undefined) | ? | ? | 3% | 4%
O=C(NCC(c1cccs1)N1CCOCC1)c1cc(-c2ccc(F)cc2)nc2ccccc12 (centres undefined) | 16µM* | ? | 4% | nt
O=c1c(-c2cccs2)nc2cnc(N3CCNCC3)nc2n1Cc1cccs1 | 13µM* | 7.3µM* | nt | nt
CCOC(=O)c1ccc(NC(=O)c2cc(C)nc3ccccc23)cc1 | 4% | 18% | nt | -1%
COc1ccc(CNC(=O)C2CCCN(Cc3nc(-c4cccc(C)c4)oc3C)C2)cc1 (centres undefined) | 13µM* | 13µM* | 10% | -1%
COc1ccc(-n2c(SCc3ccccc3F)nc3c([nH]c4ccccc43)c2=O)cc1OC | 16µM* | 26µM* | 1% | -24%
SMILES | DT40 TDP1 no CPT | DT40 TDP1 CPT | TDP1 block | ClpP mod
Cc1cc(-c2ccccc2)n2ncnc2n1 | 3% | 1% | 2% | 4%
CCCN(CCC)C(=O)c1ccc2nc(-c3ccc(OC)c(OC)c3)c(-c3ccc(OC)c(OC)c3)nc2c1 | ? | ? | nt | -1%
Cc1cccc(C(=O)Nc2nc(-c3nnn(-c4cc(C)ccc4C)c3C)ns2)c1 | ? | ? | 3% | -10%
Oc1[nH]c2ccccc2c1N=NC(=S)NCC1CCCO1 (centres undefined) | ? | ? | 3% | -2%
C(=C\c1ccco1)/c1nc2ccccc2[nH]1 | 23µM* | ? | 2% | ?
CCOc1cccc2sc(=NC(=O)c3ccco3)n(CC(=O)OC)c12 | 15µM* | ? | 0% | 4%
Cc1nn(CC(=O)Nc2ccc(C(C)C)cc2)c(=O)c2c(C)n(-c3ccc(Cl)cc3)nc12 | ? | ? | -8% | 3%
Cc1c(NC(=O)C(C)OC(=O)c2cccs2)c(=O)n(-c2ccccc2)n1C (centres undefined) | 20% | -1% | 6% | 2%
COc1ccc(-c2cc(C(=O)Oc3ccc(C)cc3)c3ccccc3n2)cc1 | ? | ? | -3%[12.3 µM] | 4%
Cc1c(C(=O)NCc2cccc(F)c2)oc2c1-c1[nH]ncc1CC2 | ? | -18% | 0% | 28µM*
COc1ccccc1NC(=O)c1ccc2[nH]c(C)c(C)c2c1 | ? | ? | nt | -21%
COc1ccc(C(c2nnnn2C2CCCC2)N2CCC(C)CC2)cc1 (centres undefined) | 23µM* | ? | 1% | 0%
N#Cc1cccc(NC(=O)c2cc(C3CCCCN3C(=O)c3cccs3)on2)c1 (centres undefined) | ? | ? | nt | 0%
C=CCn1cc(-c2cccc(Cl)c2)cc(C#N)c1=O | -12% | -21% | 1% | 28µM*
N=C1Sc2ccccc2C2=NCCCN12 | nt | nt | 18% | nt
CCOC(=O)C1(Cc2cccc(Cl)c2)CCCN(C(=O)c2cc(CC)on2)C1 (centres undefined) | 16µM* | ? | 1% | 1%
CC1CCCC1/C(=N/O)c1ccccc1 (centres undefined) | -6% | -26% | nt | 0%
CCCCC1(C)OC(=O)C(=Cc2ccc(N(C)C)cc2)C(=O)O1 (centres undefined) | 0% | 0% | -2% | 1%
Cc1ccc2[nH]cc(S(=O)(=O)c3ccc(F)cc3)c(=O)c2c1 | 9.2µM* | ? | nt | nt
CN1/C(=C\C(=O)c2ccco2)C(C)(C)c2ccccc21 | 3.7µM* | 2.6µM* | -7% | -2%
CCc1nn(C(CC)C(=O)NCc2ccc(F)cc2)c(=O)c2cc3occc3n12 (centres undefined) | -20% | ? | 0% | -5%
Cc1ccccc1CN1C(=O)c2ccccc2S(=O)c2ccc(C(=O)NC3CCC(C)CC3)cc21 (centres undefined) | -29% | ? | 6% | 0%
O=c1oc2c3c4c(cc2c2c1CCC2)OCCN4CCC3 | ? | 18µM* | 4% | 18µM*
Cc1cccc(C(=O)N2CCCC(CCC(=O)N3CCN(c4ccccn4)CC3)C2)c1 (centres undefined) | ? | ? | 8% | ?
CC1=Nc2ccccc2/C1=C/c1ccc(N(C)C)cc1 | 18µM* | -96% | nt | -8%
COc1ccc(C(=O)N[C@H](C(=O)NCCCn2nc(C)cc2C)C(C)C)cc1 | 1% | -12% | -3% | 0%
CNC1=CN=C(c2ccccc2)c2cc(Cl)ccc2N1 | nt | nt | 7% | nt
